This is an account of results in PubChem BioAssay (NCATS).

Test [1] in a line: Primary fluorescence-based thiol-reactive (MSTI) qHTS assay for identification of artifact compounds. (AID 1845221). Also: nearly all actives have a fitted effect of over 65% in size. Also: potency is read from the fitted curve at half-maximal effect.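 As to activity change, negative = thiol reactive: series mostly up to about 54 µM; thiol-reactive compounds lower the probe fluorescence signal.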 In short, it runs like this: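 Probe: MSTI 4 uM, PBS pH 7.4, 2% DMSO. Incubation 1 h, RT, light-protected. Readout fluorescence 525/598 nm.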
For test [2], the system named is Nanoluciferase (engineered Oplophorus gracilirostris luciferase). In words: Primary Nanoluciferase (NLuc) qHTS assay for identification of artifact compounds. (AID 1845222).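 Also: NLuc secreted into diluted conditioned medium of S16 cells; series mostly up to about 54 µM; 0% = DMSO and -100% = no enzyme.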 In short, it runs like this: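 NLuc from S16 cell medium (1:55) plus test compounds, 15 min, room temperature. Luminescence after Nano-Glo (1:100) addition, 5 min.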
Background: In qHTS, concentration-response curves come from the screen itself.

The nature of test [3]: Primary redox qHTS assay for identification of artifact compounds. (AID 1845223).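 Also: 0% = DMSO and 100% = reference compound.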 A digest of the protocol:
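Amplex Red (25 uM) and HRP (250 mU/mL) in HBSS, with compounds for 15 min, then 250 uM DTT for 30 min, room temperature, dark. Fluorescence 525/598 nm read; normalized to DMSO and 10 uM DA3003; Hill fit.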

A number with no mark means an inactive call. Results filed as inconclusive are left out. Active and inactive are the calls of the source. Calls follow the shape of the dose curve; as a rule, active = well fitted curve in the direction sought with a large enough effect; inconclusive = small, poorly fitted or top-dose-only effect, or another doubt; inactive = no such curve, though single readings can be large; an effect the other way counts as inactive or inconclusive.

For `C[C@H]1[C@H](C)CC[C@]2(C(=O)O)CC[C@]3(C(=O)O)C(=CCC4[C@@]5(C)CC[C@H](O[C@@H]6O[C@H](C)[C@@H](O)[C@H](O)[C@H]6O)C(C)(C)C5CC[C@]43C)[C@H]12` (some centres not stated), the Potency result in test [1], in test [2] and in test [3] was “inactive” each time.
For the molecule `C[C@@H]1O[C@@H](O[C@H]2[C@H](O[C@H]3[C@H](O[C@H]4CC[C@@]5(C=O)C(CC[C@]6(C)C5CC=C5C7CC(C)(C)C[C@@H](O)[C@]7(C)CC[C@]56C)C4(C)C)O[C@H](C(=O)O)[C@@H](O)[C@@H]3O)OC[C@@H](O)[C@@H]2O)[C@H](O)[C@H](O)[C@H]1O` (some centres not stated), the activity change, negative = thiol reactive in test [1] was 114% [at 11.5 µM]. In test [2], the activity, negative = inhibition is 3.37% [at 11.6 µM]. The redox activity (% of DA3003) in test [3] is 8.98% [at 11.5 µM].
As for `C/C=C1\[C@H](O[C@@H]2O[C@H](CO)[C@@H](O)[C@H](O)[C@H]2O)OC=C(C(=O)OC)[C@H]1CC(=O)OC`, the Potency entry in test [1], in test [2] and in test [3] was “inactive” each time.
On to `O=C(COc1ccc(Cl)cc1)NC1CCC(NC(=O)COc2ccc(Cl)cc2)CC1` (configuration not stated), for which the Potency result in test [1], in test [2] and in test [3] was “inactive” throughout.
Regarding `CNC(=O)c1ccc(Nc2ncc(C(F)(F)F)c(NCc3nccnc3N(C)S(C)(=O)=O)n2)cc1`, the Potency result in test [1], in test [2] and in test [3] was “inactive” each time.
For the molecule `COc1ccccc1-n1c(SCC(=O)Nc2nc3ccc(C)cc3s2)nc2c(c1=O)SCC2`, the Potency result in test [1], in test [2] and in test [3] was “inactive” in each case.
For `CC(C)CC1(C(=O)OCc2ccc(O[C@@H]3O[C@H](CO)[C@@H](O)[C@H](O)[C@H]3O)cc2)CC(=O)OC(C(=O)O)CC(=O)OCC2OC(O1)C(OC(=O)/C=C/c1ccc(O)cc1)C(O)C2O` (some centres not stated), the activity change, negative = thiol reactive in test [1] was 14.7% [at 11.5 µM]. Also, the activity, negative = inhibition in test [2] is -4.21% [at 11.6 µM]. In test [3], the redox activity (% of DA3003) is 23.6% [at 11.5 µM].
Turning to `CC[C@H]1OC(=O)[C@H](C)[C@@H](O[C@H]2C[C@@](C)(OC)[C@@H](O)[C@H](C)O2)[C@H](C)[C@@H](O[C@@H]2O[C@H](C)C[C@H](N(C)C)[C@H]2O)[C@@](C)(O)C[C@@H](C)[C@@H]2N[C@@H](COCCOC)OC([C@H]2C)[C@]1(C)O`, the Potency entry in test [1], in test [2] and in test [3] was “inactive” throughout.
Take `O=C(/C=C/c1ccc(O)cc1)OCC1=CC2OC(=O)C3=CO[C@@H](O[C@@H]4O[C@H](CO)[C@@H](O)[C@H](O)[C@H]4O)[C@H]1[C@@H]32` (some centres not stated): the Potency entry in test [1], in test [2] and in test [3] was “inactive” throughout.
For the molecule `C[C@@H]1O[C@@H](O[C@H]2[C@H](OC(=O)[C@]34CCC(C)(C)C[C@H]3C3=CCC5[C@@]6(C)C[C@H](O)[C@H](O[C@@H]7O[C@H](CO[C@@H]8OC[C@H](O)[C@H](O)[C@H]8O)[C@@H](O)[C@H](O)[C@H]7O)C(C)(C)C6CC[C@@]5(C)[C@]3(C)C[C@H]4O)OC[C@@H](O)[C@@H]2O)[C@H](O)[C@H](O[C@@H]2OC[C@](O)(CO)[C@H]2O)[C@H]1O[C@@H]1OC[C@H](O)[C@H](O[C@@H]2OC[C@@H](O)[C@H](O)[C@H]2O)[C@H]1O` (some centres not stated), the activity change, negative = thiol reactive in test [1] was 452% [at 11.5 µM]. Besides, the activity, negative = inhibition in test [2] is 3.55% [at 11.6 µM]. For the same molecule, the redox activity (% of DA3003) in test [3] was 10.3% [at 11.5 µM].
For the molecule `COC(=O)CC[C@@H](C)[C@H]1CC[C@H]2[C@@H]3CC(=O)[C@H]4C[C@H](OC(C)=O)CC[C@]4(C)[C@H]3CC[C@]12C`, the Potency entry in test [1], in test [2] and in test [3] was “inactive” each time.
Take `CCC/C=C/C(=O)O[C@H]1CC(C)(C)CC2[C@]13[C@H](O)O[C@@]21CCC2[C@@]4(C)CC[C@H](O[C@@H]5O[C@H](C(=O)O)[C@@H](O)[C@H](O[C@@H]6O[C@H](CO)[C@H](O)[C@H](O)[C@H]6O[C@@H]6O[C@@H](C)[C@H](O)[C@@H](O)[C@H]6O[C@@H]6OC[C@](O)(CO)[C@H]6O)[C@H]5O[C@@H]5O[C@H](CO)[C@H](O)[C@H](O)[C@H]5O)C(C)(C)C4CC[C@@]2(C)[C@]1(C)C[C@H]3OC(C)=O` (some centres not stated): in test [1], the activity change, negative = thiol reactive is 179% [at 11.5 µM]. Further, the activity, negative = inhibition in test [2] is 4.57% [at 11.6 µM]. Further, the redox activity (% of DA3003) in test [3] is -2.32% [at 11.5 µM].
For the molecule `C=C1CCC2C(C)(C)C(O)CCC2(C)C1CCC(C)CCOC(=O)CCC(=O)O` (configuration not stated), the Potency result in test [1], in test [2] and in test [3] was “inactive” each time.
Consider `CC1=CC(=O)CC(C)(C)C1CCC(C)OC1OC(COC(=O)c2cc(O)c(O)c(O)c2)C(O)C(O)C1O` (configuration not stated), for which, in test [1], the Potency is 1160 nM (active). The Potency result in test [2] and in test [3] was “inactive” each time.
Take `COC1=CC(=O)O[C@@H](/C=C/c2ccccc2)[C@@H]1O`: the Potency result in test [1], in test [2] and in test [3] was “inactive” throughout.
With `C[C@@H]1O[C@@H](O[C@H]2[C@H](O[C@H]3[C@H](O[C@H]4CC[C@@]5(CO)C(CC[C@]6(C)C5CC=C5C7CC(C)(C)C[C@@H](O)[C@]7(C)CC[C@]56C)C4(C)C)O[C@H](C(=O)O)[C@@H](O)[C@@H]3O)OC[C@@H](O)[C@@H]2O)[C@H](O)[C@H](O)[C@H]1O` (some centres not stated), in test [1], the activity change, negative = thiol reactive was 150% [at 11.5 µM]. In addition, the activity, negative = inhibition in test [2] was -0.0839% [at 11.6 µM]. Further, in test [3], the redox activity (% of DA3003) was 0.809% [at 11.5 µM].
In the case of `CC(C)=CCCC1(C)Oc2cc3c(c4c2C2C(O4)C(C)(O)CCC21)CN(C(CCC(=O)O)C(=O)O)C3=O` (configuration not stated), the Potency result in test [1], in test [2] and in test [3] was “inactive” in each case.
`C=C1CC/C=C(/CO)C(=O)C[C@@H]2[C@@H]1CC2(C)C`: the Potency entry in test [1], in test [2] and in test [3] was “inactive” each time.
For the molecule `COc1cc(NC(=O)c2ccccn2)ccc1Cl`, the Potency result in test [1], in test [2] and in test [3] was “inactive” each time.
